In ChEMBL document CHEMBL4513216, “Probing the Open Global Health Chemical Diversity Library for Multistage-Active Starting Points for Next-Generation Antimalarials” (ACS Infect Dis, 2020):
Hit rate of the full screen: of about 69,000 compounds, about 8,600 (12%) showed an effect of 50% or more. This is one part of a sample in which strong results are shown more often than they occur.

System: Plasmodium berghei
Experiment: Screen against P. berghei liver stage (PbLuc), transformed with Luciferase, at 10uM
Format: functional, HepG2
Conditions: tested at 10 uM

Row | Compound | INHIBITION [%]
1 | Cc1ccccc1C(=O)NCC(=O)NCc1ccccn1 | 46.3
2 | CN(Cc1ccccn1)C1CCCN(Cc2noc(C3CC3)n2)C1 (centres undefined) | 16.9
3 | Cn1cccc1C(=O)NC(C)(C(N)=O)c1cccc(Cl)c1 (centres undefined) | 11.5
4 | Cc1nc2c(c(NCc3ccccc3)n1)CCN(C(=O)NC(C)C)CC2 | 66.1
5 | Cn1cc(NS(=O)(=O)c2ccc(OC(F)(F)F)cc2)ccc1=O | 84.6
6 | Cn1cc(S(=O)(=O)Nc2c(F)cccc2N2CCCC2)cn1 | -11.9
7 | Cc1cc(C)nc(NC2CCc3nc(C)nn3C2)n1 (centres undefined) | -12.1
8 | CN(C)S(=O)(=O)N1CC(c2nc(N)ncc2-c2ccc(F)cc2)C1 | -20.6
9 | Cc1noc(C)c1CN(C)CC(c1cccs1)N1CCOCC1 (centres undefined) | -54.6
10 | COc1cccc(CNc2cnn(CC(F)F)c2)c1 | 8.53
11 | CC(=O)N1CCCCC12CCCN(Cc1ccco1)C2 (centres undefined) | 28.4
12 | Cc1nccn1[C@@H]1CC[C@@H](N(C)S(=O)(=O)c2ccc(F)cc2)[C@H]1O | -0.4
13 | Cc1cc(CCC(=O)NCc2nccn2C)ccc1Br | 46.1
14 | c1nc2c(c(C3CC3)n1)CCN(Cc1ccc3c(c1)OCO3)CC2 | 21.8
15 | COc1cc(C(=O)NS(=O)(=O)c2cccc(C#N)c2)ccc1C | 14.4
16 | CC(C)c1nc(C(=O)N2CCOCC2CC(=O)c2ccco2)c[nH]1 (centres undefined) | 9.48
17 | CNC(=O)c1ccc(S(=O)(=O)NCc2cccnc2N(C)C)cc1 | 29.7
18 | Cc1nn(C)c(N(C)C)c1CNCc1cccc(CN(C)C)c1 | -72.2
19 | Cc1cnn(CCNCC(O)COc2ccc(F)cc2)c1 (centres undefined) | 54.4
20 | Cc1ccc(CNc2cc3[nH]c(O)nc3cc2C)cc1 | -46.3
21 | c1ccc(-c2noc(CN3CCCC(Cn4cncn4)C3)n2)nc1 (centres undefined) | -23.8
22 | O=C(Nc1cnccn1)[C@@H]1COC[C@H]2CN(c3ncc(F)cn3)C[C@H]21 | -22.7
23 | CC(C)(C)NC(=O)CN1CCCN(Cc2cc(C#N)ccc2F)CC1 | -24.9
24 | Cn1cc(C2CC(=O)NC23CCN(C(=O)NC2CC2)CC3)cn1 (centres undefined) | 62.9
25 | Cc1ccc(CN(C)C(=O)CNC(=O)N2CCc3ccccc3C2)o1 | -1.45
26 | CSc1ncccc1C(=O)N(CCO)Cc1ccccc1 | 21.4
27 | Cc1nc(-c2cccc(N3CCC(NC4CCOCC4)CC3)c2)cs1 | 37.7

Row | Compound | INHIBITION [%]
28 | CN(C)CCO[C@H]1CN(Cc2cccc(C#N)c2)[C@@H]2COC[C@H]12 | -46.9
29 | Cn1cnnc1SCCCNC(=O)Nc1ncccn1 | 4.66
30 | Cc1nc2cc(=O)[nH]n2c(C)c1CC(=O)NCc1ccc(C#N)cc1 | 41.2
31 | CN(C)C(c1ccccn1)C1CCC(CNC(=O)C2CC2)CC1 (centres undefined) | -103
32 | O=C(CN1CC(n2cccn2)C1)NCCc1ccc(F)cc1 | -19.4
33 | O=C(CC1CC1)N1CCc2ncc(Cn3cncn3)n2CC1 | 57.9
34 | CN1C[C@@H](N)C[C@H]1C(=O)N1CCC(CCCc2ccccc2)CC1 | 55.9
35 | CCOc1cc([C@@H]2N[C@H](c3nccs3)Cc3ccsc32)ccc1OC | 25.05
36 | Cc1nc(N(C)C)nc(-c2cccc(-c3ccn(CCCO)n3)c2)c1C | 14.9
37 | Cc1noc(C)c1CN(C)Cc1nc(N)c2ccccc2n1 | 20.9
38 | Cc1ccc(NC(=O)c2ccc(=O)n(CC(=O)Nc3nccs3)n2)cc1 | 42.7
39 | CCOc1ccccc1C(=O)Oc1cc(=O)n2cccc(C)c2n1 | 4.35
40 | O=C(Nc1ccc(F)cc1)N1CCC2(CCC(=O)N(C3CC3)C2)CC1 | 31.6
41 | CCN1C(=O)CCCC12CCCN(C(=O)c1ccncc1F)C2 (centres undefined) | 51.4
42 | CN1CC(=O)N(c2cnn(C)c2)CC12CCN(CC1CC1)C2 (centres undefined) | 30.3
43 | CCCc1[nH]n(C)c(=N)c1-c1ccc2c(c1)OCO2 | 27.6
44 | O=C(CN1CCN(CC2CCOc3ccccc3C2)CC1)N1CCCC1 (centres undefined) | 16.1
45 | Cc1c(C)n(CC(O)CN2CCCCCC2)c2c(Cl)cccc12 (centres undefined) | -48.6
46 | CCCc1nnc(NCCc2noc(C3CCC3)n2)o1 | 12.7
47 | CN1CCC(c2cncc(-c3cccc(Cl)c3)n2)CC1 | 19.6
48 | COc1ccc(OCCc2cc(C3CCN(CC(C)C)C3)n[nH]2)cc1 (centres undefined) | 15.15
49 | CC1(C(=O)NCCc2ccc(F)cc2)CCOCC1 | 54
50 | NCCN1C(=O)CC[C@H]2CN(Cc3ccc4occc4c3)CC[C@H]21 | 30.3
51 | Cc1ccc(CN2CCOC3(COCCN(C(C)C)C3)C2)o1 (centres undefined) | 43
52 | CCCS(=O)(=O)CC(=O)N1CCCC1c1noc(C2CC2)n1 (centres undefined) | 97.2
53 | Cc1nc(NC(=O)C(C)n2ncc(Br)c2C)sc1C (centres undefined) | 21.5
54 | Cc1n[nH]c(C)c1-c1cc(-c2ccc[nH]2)nc(N)c1C#N | 7.22

Row | Compound | INHIBITION [%]
55 | Cc1nnc(CN(C)S(=O)(=O)c2ccc(Br)cc2Cl)n1C | 33.1
56 | Cc1nc(C(=O)N2CCCC(c3nc(C(C)C)cs3)C2)c[nH]1 (centres undefined) | 8.12
57 | CC(C)(C)NC(=O)c1cnc2n1CCCC2 | -107
58 | O=C(Cc1ccc2c(c1)CCO2)N1CCN(c2ccccn2)CC1 | -13.5
59 | Cc1cc(-c2nn(C)c(Cl)c2CN2Cc3ccccc3C(O)C2)no1 (centres undefined) | 51.8
60 | O=C(c1ccc2[nH]ccc2c1)N1Cc2nc(CN3CCCC3)oc2C1 | 31.4
61 | Cc1cc(C)c(CNC(=O)N2CCN(c3nccs3)CC2)c(=O)[nH]1 | -5.6
62 | C=C(C)COc1ccccc1CNCCc1c[nH]cn1 | 21.7
63 | COC(=O)CCC(=O)N1CCc2nc(C(=O)N3CCOCC3)sc2CC1 | -4.99
64 | CCS(=O)(=O)N1CCc2ccc(NC(=O)Nc3cccc(SC)c3)cc21 | 88.4
65 | Cc1nc(C)n(CC2CCCN(Cc3cccnc3)C2)n1 (centres undefined) | -14.6
66 | CC(OCC1CC1)C(=O)Nc1nccn1Cc1ccccc1 (centres undefined) | 44.7
67 | O=C(c1cnco1)N1CCC(Cc2cnc3ccccc3c2)CC1 | 14.4
68 | CSCC(C)(O)CNS(=O)(=O)c1cccc(Cl)c1 (centres undefined) | -33.5
69 | CCN(C(=O)c1cccc2c1OCO2)c1ccccc1 | 55.9
70 | O=C(Nc1ccc2c(c1)C(=O)NC2=O)c1ccc(Cl)s1 | -93.6
71 | Cn1cc(CN2CCn3cc(Cn4cccn4)nc3C2)cn1 | -6.23
72 | NCC1Cc2cc(Cl)cc(-c3cncc(C(=O)N4CCCCC4)n3)c2O1 (centres undefined) | 24.8
73 | c1csc(CN2CCc3nnc(COc4cncnc4)n3CC2)c1 | 20.5
74 | Cc1ncsc1C(=O)NCCN1CCCCCC1=O | 25.4
75 | COc1nccnc1N1CCCC2(C1)C(=O)N(C)c1ccccc12 (centres undefined) | -60.7
76 | C[C@H](c1ccc(F)cc1)n1c(C2CCC2)n[nH]c1=O | -6.59
77 | Cc1ccc(CN2CC[C@H]3O[C@@H](C(=O)N4CCCO4)CC[C@H]32)s1 | 66.9
78 | Cc1ccc(NC(=O)N(C)Cc2cnn(C)c2)c(C)c1 | -29.1
79 | CN(C)CCCN(C)C1CCN(c2cccc(-c3cscn3)c2)CC1 | 52.2
